Reference: PubChem BioAssay (EPA / NIEHS)
Records with an inconclusive call do not appear. Active and inactive are the calls of the source. The calls were made as follows, unless noted: active = hit-call score of the fitted dose curve at least 0.9, where 1 is the maximum; inactive = score below 0.9.

Legend:
[1] = ATG_NFI_CIS: Attagene CIS-FACTORIAL HepG2 Assay for human Nuclear Factor I (NFI) (AID 2282989); settings: HepG2 cis-regulatory reporter, NFI response element transcription; actives raise or lower the signal
In short: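 HepG2 cells transiently transfected with cis-element-driven multiplexed reporter transcription units, dosed for 24 h. Reporter mRNA quantified by RT-PCR, fluorescent labelling, HpaI digestion and capillary electrophoresis; bidirectional fit versus DMSO baseline.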

[2] = target: Myc proto-oncogene protein (Homo sapiens) (UniProt P01106); test: ATG_Myc_CIS: Attagene CIS-FACTORIAL HepG2 Assay for human Myelocytomatosis (Myc) Proto-Oncogene Transcription Factor (AID 2282990); settings: HepG2, Attagene cis-reporter transcription factor activity; actives raise or lower the signal
In short: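 Multiplexed cis-reporter transcription in HepG2 cells after 24 h chemical treatment. Reporter mRNA measured by RT-PCR and capillary electrophoresis fluorescence; activity fitted bidirectionally against DMSO control.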

[3] = ATG_NRF2_ARE_CIS: Attagene CIS-FACTORIAL HepG2 Assay for human Nuclear Factor Erythroid 2 Related Factor 2 (NFR2) response to Antioxidant Response Elements (ARE) (AID 2282992); settings: HepG2 Attagene ARE/NRF2 reporter, transcription factor activity; actives raise or lower the signal
In short: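 Endogenous transcription factor activity read out as reporter transcript levels (RT-PCR plus capillary electrophoresis, fluorescence) in transiently transfected HepG2 cells. Measured at 24 h after dosing; gain or loss of signal fitted versus DMSO.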

[4] = ATG_Oct_MLP_CIS: Attagene CIS-FACTORIAL HepG2 Assay for human Octamer-Binding Transcription Factor (Oct) (AID 2282993); settings: HepG2 Attagene cis-factorial Oct reporter, mRNA; actives raise or lower the signal
In short: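 HepG2 cells transiently transfected with cis-promoter-driven multiplexed reporter transcription units, dosed for 24 h. Reporter mRNA quantified by RT-PCR, fluorescent labelling, HpaI digestion and capillary electrophoresis; bidirectional fits versus DMSO baseline.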

[5] = target: Cellular tumor antigen p53 (Homo sapiens) (UniProt P04637); test: ATG_p53_CIS: Attagene CIS-FACTORIAL HepG2 Assay for human p53 Transcription Factor (AID 2282994); settings: HepG2 p53 cis-element reporter, Attagene mRNA; actives raise or lower the signal
In short: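 Endogenous p53 activity read in transiently transfected HepG2 from a cis-element-driven reporter transcript after 24 h exposure. RNA reverse-transcribed, PCR-amplified, fluorescently labelled and sized by capillary electrophoresis; gain or loss fitted against DMSO baseline.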

[6] = target: human Peroxisome Proliferator-activated Receptor alpha (PPARa), PPARA (gene 5465) (UniProt Q07869); test: ATG_PPARa_TRANS: Attagene TRANS-FACTORIAL HepG2 Assay for human Peroxisome Proliferator-activated Receptor alpha (PPARa) (AID 2283001; active = hit-call score of the fitted dose curve at least 0.9, where 1 is the maximum)
In short: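 Exposure: 24 h, transiently transfected HepG2 cells. Endpoint: GAL4-UAS reporter mRNA, RT-PCR with capillary electrophoresis fluorescence. Baseline: DMSO; increases fitted.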

[7] = target: human Peroxisome Proliferator-activated Receptor delta (PPARd), PPARD (gene 5467) (UniProt Q03181); test: ATG_PPARd_TRANS: Attagene TRANS-FACTORIAL HepG2 Assay for human Peroxisome Proliferator-activated Receptor delta (PPARd) (AID 2283002; active = hit-call score of the fitted dose curve at least 0.9, where 1 is the maximum)
In short: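 Multiplexed trans-activation format: HepG2 liver cells expressing exogenous NR-Gal4 chimeras and GAL4-UAS reporters were exposed for 24 h. Reporter mRNA was detected by RT-PCR with capillary electrophoresis fluorescence; activity fitted as gain of signal relative to DMSO.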

[8] = target: Peroxisome proliferator-activated receptor gamma (Homo sapiens) (UniProt P37231); test: ATG_PPARg_TRANS: Attagene TRANS-FACTORIAL HepG2 Assay for human Peroxisome Proliferator-activated Receptor-gamma (PPARg) (AID 2283007; active = hit-call score of the fitted dose curve at least 0.9, where 1 is the maximum)
In short: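 Liver-derived HepG2 cells expressing an exogenous NR-Gal4 chimera alongside GAL4-UAS reporter genes; 24 h exposure. Fluorescence of reporter RT-PCR products, separated by capillary electrophoresis, gives mRNA induction relative to DMSO.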

[9] = target: human RAR-related Orphan Receptor beta (RORb), RORB (gene 6096) (UniProt Q92753); test: ATG_RORb_TRANS: Attagene TRANS-FACTORIAL HepG2 Assay for human RAR-related Orphan Receptor beta (RORb) (AID 2283010; active = hit-call score of the fitted dose curve at least 0.9, where 1 is the maximum)
In short: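 Multiplexed transcription-factor reporter assay: HepG2 cells transiently carrying NR-Gal4/GAL4-UAS constructs, 24 h treatment, mRNA quantified by RT-PCR plus capillary electrophoresis fluorescence; activity scored as induction over DMSO.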

[10] = target: Nuclear receptor subfamily 1 group I member 2 (Homo sapiens) (UniProt O75469); test: ATG_PXR_TRANS: Attagene TRANS-FACTORIAL HepG2 Assay for human Pregnane X Receptor (PXR) (AID 2283008; active = hit-call score of the fitted dose curve at least 0.9, where 1 is the maximum)
In short: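 Transactivation by exogenous PXR–GAL4 fusion measured as reporter transcript induction after 24 h compound treatment of transfected human HepG2 cells. Read-out via RT-PCR and capillary electrophoresis of labelled fragments, fitted upward relative to DMSO.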

[11] = target: human Retinoic Acid Receptor beta (RARb), RARB (gene 5915) (UniProt P10826); test: ATG_RARb_TRANS: Attagene TRANS-FACTORIAL HepG2 Assay for human Retinoic Acid Receptor beta (AID 2283004; active = hit-call score of the fitted dose curve at least 0.9, where 1 is the maximum)
In short: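 Induction of reporter mRNA from a chimeric RARb-Gal4 construct was measured by RT-PCR, FAM labelling, HpaI digestion and capillary electrophoresis. Measurements followed 24 h compound treatment of transiently transfected human HepG2 liver cells, with DMSO as baseline.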

[12] = target: Retinoic acid receptor alpha (Homo sapiens) (UniProt P10276); test: ATG_RARa_TRANS: Attagene TRANS-FACTORIAL HepG2 Assay for human Retinoic Acid Receptor alpha (RARa) (AID 2283005; active = hit-call score of the fitted dose curve at least 0.9, where 1 is the maximum)
In short: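 HepG2 cells transiently transfected with multiple reporter units expressing chimeric RARα-GAL4 fusion, with GAL4-UAS-driven reporters. After 24 h compound exposure, reporter mRNA induction quantified by RT-PCR and capillary electrophoresis with fluorescent labeling; gain-of-signal fitted relative to DMSO control.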

[13] = target: human Retinoic Acid Receptor gamma (RARg), RARG (gene 5916) (UniProt P13631); test: ATG_RARg_TRANS: Attagene TRANS-FACTORIAL HepG2 Assay for human Retinoic Acid Receptor gamma (RARg) (AID 2283009; active = hit-call score of the fitted dose curve at least 0.9, where 1 is the maximum)
In short: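 Gain-of-signal relative to DMSO is reported from fluorescent capillary electrophoresis of RT-PCR reporter products. These came from HepG2 cells expressing transfected RARg-GAL4 chimeras with UAS reporters, harvested 24 h after dosing.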

Measured: AC50

Peroxisome proliferator-activated receptor gamma (Homo sapiens), sequence (P37231 whole entry, looked up, the tested form may be a part): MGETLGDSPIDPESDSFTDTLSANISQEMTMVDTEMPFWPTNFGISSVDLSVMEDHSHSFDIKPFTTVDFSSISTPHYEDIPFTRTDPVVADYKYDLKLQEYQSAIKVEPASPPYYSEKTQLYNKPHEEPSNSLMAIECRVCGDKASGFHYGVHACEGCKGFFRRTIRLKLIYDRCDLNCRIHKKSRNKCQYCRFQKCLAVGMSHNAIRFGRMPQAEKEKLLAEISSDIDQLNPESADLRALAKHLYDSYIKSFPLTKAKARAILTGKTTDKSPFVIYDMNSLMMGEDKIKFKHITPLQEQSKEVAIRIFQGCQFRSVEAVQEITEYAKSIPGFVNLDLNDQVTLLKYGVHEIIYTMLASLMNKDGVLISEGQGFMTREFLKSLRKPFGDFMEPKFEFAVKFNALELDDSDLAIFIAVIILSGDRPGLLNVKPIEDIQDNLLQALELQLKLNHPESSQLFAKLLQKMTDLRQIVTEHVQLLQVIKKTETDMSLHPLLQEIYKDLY
Nuclear receptor subfamily 1 group I member 2 (Homo sapiens), sequence (O75469 whole entry, looked up, the tested form may be a part): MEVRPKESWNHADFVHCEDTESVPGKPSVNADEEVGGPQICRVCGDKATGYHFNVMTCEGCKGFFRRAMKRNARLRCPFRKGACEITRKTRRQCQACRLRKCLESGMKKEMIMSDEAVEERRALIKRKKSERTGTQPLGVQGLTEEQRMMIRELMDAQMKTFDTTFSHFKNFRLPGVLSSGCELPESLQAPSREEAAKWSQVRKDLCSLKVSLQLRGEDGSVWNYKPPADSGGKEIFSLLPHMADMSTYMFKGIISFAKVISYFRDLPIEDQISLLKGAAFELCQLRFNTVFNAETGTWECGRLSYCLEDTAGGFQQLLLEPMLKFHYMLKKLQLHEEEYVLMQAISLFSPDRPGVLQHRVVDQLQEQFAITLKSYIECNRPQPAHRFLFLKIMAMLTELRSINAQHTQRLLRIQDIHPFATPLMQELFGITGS
Cellular tumor antigen p53 (Homo sapiens), sequence (P04637 whole entry, looked up): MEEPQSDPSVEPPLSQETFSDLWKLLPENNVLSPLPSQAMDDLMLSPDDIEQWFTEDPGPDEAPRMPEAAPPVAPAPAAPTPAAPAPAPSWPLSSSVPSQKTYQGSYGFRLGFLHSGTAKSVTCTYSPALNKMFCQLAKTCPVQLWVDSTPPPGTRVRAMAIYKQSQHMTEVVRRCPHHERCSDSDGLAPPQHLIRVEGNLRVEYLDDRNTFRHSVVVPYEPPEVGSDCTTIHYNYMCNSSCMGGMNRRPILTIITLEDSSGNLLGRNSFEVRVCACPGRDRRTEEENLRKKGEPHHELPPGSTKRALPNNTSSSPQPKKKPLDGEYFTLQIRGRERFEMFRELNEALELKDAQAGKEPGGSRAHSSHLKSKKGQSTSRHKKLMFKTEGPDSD
human Peroxisome Proliferator-activated Receptor delta (PPARd), PPARD (gene 5467), sequence (Q03181 whole entry, looked up, the tested form may be a part): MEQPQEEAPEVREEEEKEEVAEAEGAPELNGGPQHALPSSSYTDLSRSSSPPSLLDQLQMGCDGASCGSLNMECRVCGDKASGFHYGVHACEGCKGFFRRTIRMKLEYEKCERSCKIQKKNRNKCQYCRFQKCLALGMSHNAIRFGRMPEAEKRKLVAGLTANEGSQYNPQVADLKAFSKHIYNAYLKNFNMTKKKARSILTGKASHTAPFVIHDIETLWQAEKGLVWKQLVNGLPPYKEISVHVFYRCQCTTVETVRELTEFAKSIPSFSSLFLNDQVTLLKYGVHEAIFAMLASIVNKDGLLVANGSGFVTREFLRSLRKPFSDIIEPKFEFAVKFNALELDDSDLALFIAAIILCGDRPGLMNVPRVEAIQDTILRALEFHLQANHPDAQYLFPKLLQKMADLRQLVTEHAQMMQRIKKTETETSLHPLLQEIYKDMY
Myc proto-oncogene protein (Homo sapiens), sequence (P01106 whole entry, looked up): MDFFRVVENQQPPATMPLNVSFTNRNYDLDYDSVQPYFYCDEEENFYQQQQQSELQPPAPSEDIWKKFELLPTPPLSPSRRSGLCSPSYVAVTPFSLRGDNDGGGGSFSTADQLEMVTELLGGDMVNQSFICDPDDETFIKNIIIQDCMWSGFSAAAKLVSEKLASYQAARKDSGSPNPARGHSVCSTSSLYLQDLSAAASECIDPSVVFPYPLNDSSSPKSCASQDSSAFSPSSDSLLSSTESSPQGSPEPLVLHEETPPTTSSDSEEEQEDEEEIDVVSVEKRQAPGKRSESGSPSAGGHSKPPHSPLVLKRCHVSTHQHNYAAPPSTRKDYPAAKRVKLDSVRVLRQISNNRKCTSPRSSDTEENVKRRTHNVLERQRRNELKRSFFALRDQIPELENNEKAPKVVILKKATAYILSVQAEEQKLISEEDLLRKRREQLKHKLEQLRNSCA
human Peroxisome Proliferator-activated Receptor alpha (PPARa), PPARA (gene 5465), sequence (Q07869 whole entry, looked up, the tested form may be a part): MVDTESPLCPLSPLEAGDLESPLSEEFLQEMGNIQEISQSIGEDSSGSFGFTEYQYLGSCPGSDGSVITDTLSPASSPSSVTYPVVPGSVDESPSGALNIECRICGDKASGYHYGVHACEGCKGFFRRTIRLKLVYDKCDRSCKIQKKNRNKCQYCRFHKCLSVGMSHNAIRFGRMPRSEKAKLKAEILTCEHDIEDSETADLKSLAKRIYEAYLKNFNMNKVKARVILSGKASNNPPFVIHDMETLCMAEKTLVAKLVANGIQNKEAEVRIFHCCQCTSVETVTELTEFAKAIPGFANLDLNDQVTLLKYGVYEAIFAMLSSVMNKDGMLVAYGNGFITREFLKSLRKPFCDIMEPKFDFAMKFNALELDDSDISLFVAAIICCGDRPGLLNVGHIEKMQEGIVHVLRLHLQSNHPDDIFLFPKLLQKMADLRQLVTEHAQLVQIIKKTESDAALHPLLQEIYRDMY
human RAR-related Orphan Receptor beta (RORb), RORB (gene 6096), sequence (Q92753 whole entry, looked up, the tested form may be a part): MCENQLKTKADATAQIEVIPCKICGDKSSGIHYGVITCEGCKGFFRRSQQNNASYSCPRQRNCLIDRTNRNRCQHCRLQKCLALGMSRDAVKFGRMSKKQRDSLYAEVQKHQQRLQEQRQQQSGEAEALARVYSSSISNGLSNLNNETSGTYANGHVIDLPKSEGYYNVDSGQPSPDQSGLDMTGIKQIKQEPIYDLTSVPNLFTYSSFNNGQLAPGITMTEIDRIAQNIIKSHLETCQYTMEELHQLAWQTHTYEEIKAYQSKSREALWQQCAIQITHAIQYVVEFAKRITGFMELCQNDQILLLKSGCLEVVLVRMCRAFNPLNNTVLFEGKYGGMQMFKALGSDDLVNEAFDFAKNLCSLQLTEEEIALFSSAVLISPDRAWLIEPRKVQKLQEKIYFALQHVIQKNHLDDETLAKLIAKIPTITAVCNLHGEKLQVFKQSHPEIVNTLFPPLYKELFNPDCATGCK
Retinoic acid receptor alpha (Homo sapiens), sequence (P10276 whole entry, looked up, the tested form may be a part): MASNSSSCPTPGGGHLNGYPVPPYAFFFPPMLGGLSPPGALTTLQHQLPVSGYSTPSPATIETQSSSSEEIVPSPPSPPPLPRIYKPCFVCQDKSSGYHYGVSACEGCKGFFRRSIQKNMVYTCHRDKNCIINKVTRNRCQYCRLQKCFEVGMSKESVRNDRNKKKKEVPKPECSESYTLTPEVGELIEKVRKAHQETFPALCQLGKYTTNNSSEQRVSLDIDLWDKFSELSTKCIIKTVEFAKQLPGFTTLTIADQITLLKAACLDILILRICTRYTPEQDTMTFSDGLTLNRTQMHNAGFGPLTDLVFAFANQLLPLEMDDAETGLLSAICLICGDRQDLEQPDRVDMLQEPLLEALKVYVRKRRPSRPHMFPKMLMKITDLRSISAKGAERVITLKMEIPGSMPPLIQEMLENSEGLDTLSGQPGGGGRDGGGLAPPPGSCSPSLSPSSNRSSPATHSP
human Retinoic Acid Receptor gamma (RARg), RARG (gene 5916), sequence (P13631 whole entry, looked up, the tested form may be a part): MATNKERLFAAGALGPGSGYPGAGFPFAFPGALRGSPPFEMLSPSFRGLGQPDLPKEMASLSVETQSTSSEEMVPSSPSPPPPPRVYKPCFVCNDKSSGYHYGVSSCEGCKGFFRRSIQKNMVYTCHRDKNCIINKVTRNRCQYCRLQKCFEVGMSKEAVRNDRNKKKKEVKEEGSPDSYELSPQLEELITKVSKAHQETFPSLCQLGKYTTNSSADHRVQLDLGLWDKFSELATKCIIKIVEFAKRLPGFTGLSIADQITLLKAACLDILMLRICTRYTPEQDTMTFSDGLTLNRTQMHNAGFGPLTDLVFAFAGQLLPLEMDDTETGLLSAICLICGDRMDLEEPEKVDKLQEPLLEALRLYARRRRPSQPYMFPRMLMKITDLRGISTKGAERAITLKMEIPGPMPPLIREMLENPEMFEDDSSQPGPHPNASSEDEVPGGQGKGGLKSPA
human Retinoic Acid Receptor beta (RARb), RARB (gene 5915), sequence (P10826 whole entry, looked up, the tested form may be a part): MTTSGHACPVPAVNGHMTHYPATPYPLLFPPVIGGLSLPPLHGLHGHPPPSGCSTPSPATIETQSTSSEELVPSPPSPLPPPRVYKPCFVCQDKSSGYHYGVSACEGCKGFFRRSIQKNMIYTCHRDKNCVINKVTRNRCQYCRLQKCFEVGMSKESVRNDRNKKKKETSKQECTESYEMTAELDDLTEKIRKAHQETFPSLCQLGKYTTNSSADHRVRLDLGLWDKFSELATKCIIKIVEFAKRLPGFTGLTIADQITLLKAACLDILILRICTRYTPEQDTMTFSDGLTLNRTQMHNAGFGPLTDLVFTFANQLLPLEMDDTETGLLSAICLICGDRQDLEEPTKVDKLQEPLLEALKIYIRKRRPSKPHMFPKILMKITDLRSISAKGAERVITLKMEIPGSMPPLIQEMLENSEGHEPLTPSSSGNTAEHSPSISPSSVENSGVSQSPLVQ

CCCC[O][Al]([O]CCCC)[O]CCCC
inactive: [1] | [2] | [3] | [4] | [5]

COC(=O)Nc1ccc(Cl)c(Cl)c1
active: [3] 100 µM | [8] 27.4 µM
inactive: [1] | [2] | [4] | [5] | [6] | [7]

CCCC(=O)c1ccccc1
inactive: [1] | [2] | [3] | [4] | [5] | [8] | [9]

CCCCC(CC)(CO)CO
inactive: [1] | [2] | [3] | [4] | [5] | [8] | [10]

CN1CCOCC1
not listed: [6] | [7] | [8] | [9] | [10]
inactive: all other assays above

O=Cc1ccccc1S(=O)(=O)O
inactive: [1] | [2] | [3] | [4] | [7] | [8]

CC/C=C\CC/C=C/CO
active: [3] 48.2 µM | [8] 52.9 µM
inactive: [1] | [2] | [4] | [6] | [7]

O=C(CC(=O)c1ccccc1)c1ccccc1
inactive: [5] | [7]
active: [1] 100 µM | [2] 100 µM | [3] 3.43 µM | [4] 59 µM | [8] 3.74 µM | [10] 28.2 µM

CS(=O)(=O)c1ccc(Cl)cc1
inactive: [1] | [2] | [3] | [4] | [7] | [10] | [9]

CCCC[P+](CCCC)(CCCC)CCCC
inactive: [1] | [2] | [3] | [4] | [5] | [12] | [10]

CC(C)(C)c1ccc(C(=O)O)cc1
inactive: [1] | [2] | [3] | [4] | [5] | [8] | [10]
